Out of some 68,000 compounds screened, about 2,700 (4%) showed an effect of 50% or more. This is one part of a sample in which strong results are shown more often than they occur.

The subject of the experiment is Plasmodium berghei. Put plainly: Screen against P. berghei liver stage (PbLuc), transformed with Luciferase, at 2uM. In kind it is functional, HepG2. The note with it: tested at 2 uM.
Turning to `O=C(NCC(O)c1ccc(F)c(F)c1)c1ccccc1F` (centres undefined), the INHIBITION is 26.74%. For `CC[C@@H](CO)NC(=O)c1coc(COc2ccc3sc(C)nc3c2)n1` the value was -10.58%; for `CS(=O)(=O)N1CCC2(CC1)CC(Oc1ccccn1)CO2` (centres undefined), -0.23%.

For `CC(C)NC(=O)c1nnn(-c2cccc(C(F)(F)F)c2)c1C1CC1`, the INHIBITION is -66.52%. For `Cc1ccc(-n2nnc(C(=O)NC(C)C)c2C2CC2)cc1` the value was 82.5%. On to `CN(c1ccccc1)S(=O)(=O)c1cc2c(c(C(=O)O)c1)OCCO2`, for which the INHIBITION amounted to 53.19%. On to `O=C1CN(C(=O)c2cccc(OCc3cscn3)c2)CCN1`, for which the INHIBITION came out at -7.02%. For `O=C(O)Cn1ccc(=O)c2cc(F)ccc21` the value was 3.88%; for `COc1ccccc1CC(=O)N1CCCC(n2nc(C)cc2C)C1` (centres undefined), -7.5%.

Consider `CC1c2ccc(F)cc2CCN1C(=O)c1[nH]c(=O)[nH]c(=O)c1N` (centres undefined), for which the INHIBITION is listed as -36.67%.

For the compound `COc1ccc2c(c1)sc(=NC(=O)CSCC(=O)Nc1nccs1)n2C`, the INHIBITION turned out to be 54.16%. For `N#CCCn1cnc2c(F)cc(Br)cc2c1=O` the value was -23.16%.

Take `CN(Cc1ccc(Cl)cc1)S(=O)(=O)N(C)Cc1cnn(C)c1`: the INHIBITION was -2.86%. For the compound `Cc1cc(C)n(NC(=O)c2ccc(Cl)cc2Cl)c(=O)c1`, the INHIBITION is -3.05%. On to `N#Cc1ccc(CNC(=O)NC2CCN(CC(F)F)CC2)cc1`, for which the INHIBITION came to -39.58%. As for `O=C(NCc1nnc2n1CCC2)c1cn(-c2ccccc2Br)nn1`, the INHIBITION was -17.44%.

In the case of `N#Cc1ccc(C(=O)N2CCC3(CC2)C(=O)Nc2ccccc23)cn1`, the INHIBITION was determined as 24.88%. As for `Cc1cnn(CC2CCCN2CC(=O)Nc2nc(C)cs2)c1` (centres undefined), the INHIBITION stood at -54.73%. Then `CSCc1noc(CN2CCC3(CC2)CC(=O)N(CC(C)C)C3)n1`, with 10.61%; and `CC1=C(CCN2C[C@H](O)[C@@H](N3CCOCC3)C2)C(C)(C)CCC1`, with -57.94%.

`COc1ccc(CNc2cnn(CC(F)F)c2)cc1`: the INHIBITION was -15.93%.

`CN(C)Cc1nnc(C2CCN(c3ncccn3)CC2)n1C1CC1`: the INHIBITION worked out at -61.17%. For `Cc1cc(-c2cnc(C(C)C)nc2CN(C)C(=O)c2ccccn2)on1` the value was 56.57%. With `CC1=Nc2c(c(=O)[nH]n2C(C)C)C(c2ccccc2)S1` (centres undefined), the INHIBITION was determined as 18.37%. Then `O=C(c1cn(CC(=O)N2CCCC2)c2ccccc12)C1CC1`, with 54.29%; and `CCOc1ncccc1CNc1nnc(C)c(C)c1C#N`, with -27.71%.

As to `Cc1ncc(CN2CCOC(CNc3cccnn3)C2)s1` (centres undefined), the INHIBITION is 58.05%.

As to `Nc1cc2c(nn1)CCN(C(=O)C1CCc3ccccc31)C2` (centres undefined), the INHIBITION is 16.89%.

As for `O=C(N1CCCC1)N1CCN(c2ccc(Cl)nn2)C(=O)C1`, the INHIBITION worked out at 11.51%. For the compound `CCN1CC2(CCOCC2)c2cc(NS(=O)(=O)CC)ccc21`, the INHIBITION is recorded as 16.33%. Consider `Cc1oc(C(=O)O)cc1S(=O)(=O)Nc1cc(Cl)ccc1F`, for which the INHIBITION is 16.64%. Then `CCc1nnc2ccc(N3CCN(S(=O)(=O)c4ccc(Cl)s4)CC3)nn12`, with 52.31%; and `Cc1noc(C)c1CN1C[C@@H]2COC[C@H](C(=O)N3CCCCO3)[C@@H]2C1`, with -60.98%. Take `Cc1nc(C)n(CC2CCCCN2CC(=O)Nc2cc(C)on2)n1` (centres undefined): the INHIBITION is on record as 64.16%. As to `CC(C)c1nnc2n1CCN(CC(=O)N1CCc3sccc3C1)C2`, the INHIBITION is on record as -38.92%. As to `Cc1ccc(N(C)CC(O)COCc2ccccc2F)c(C)c1` (centres undefined), the INHIBITION is 25.92%. As for `CC1CN(Cc2nnsc2Cl)CCN1c1nccs1` (centres undefined), the INHIBITION amounted to 24.82%. Then `COc1ccc(NC(=O)C2CC(=O)n3cnnc3S2)cc1` (centres undefined), with 6.05%.

In the case of `O=C(c1ccc(F)cc1)N1CCC2(CCCN2CC2CC2)CC1`, the INHIBITION is recorded as -38.96%. As to `CC(C)CS(=O)(=O)N1C[C@@H]2C[C@H](C(=O)N3CCOCC3)[C@H](C1)O2`, the INHIBITION is listed as 15.36%. For `COC(=O)C(C)(C)NC(=O)C1CC(=O)N(CC(F)(F)F)C1` (centres undefined) the value was 54.62%; for `COc1cc(C(=O)N(C2CC2)C2CC(=O)NC2=O)ccc1C` (centres undefined), 11.18%; for `CC(O)CC(C)(C)CNC(=O)NCc1cccc(-n2cncn2)c1` (centres undefined), 1.22%. In the case of `Cn1nc(COc2cncnc2)c2c1CCN(Cc1ccco1)C2`, the INHIBITION is reported as 8.36%.

For the compound `CC(C)c1nc(C2CCCN2Cc2ccccc2C#N)no1` (centres undefined), the INHIBITION was -17.71%. For `O=C1CCN(C(=O)C2(c3ccc(F)cc3)CCOCC2)CCN1` the value was 63.46%; for `CNC(=O)c1nc(CN2CCOC(CCCC(C)C)C2)no1` (centres undefined), -65.52%.

For the compound `CC(C)N1CC(NC(=O)c2ccc(Cl)s2)CC1=O` (centres undefined), the INHIBITION is listed as -28.5%.

Regarding `O=C(NCc1cnc2n1CCN(Cc1ccoc1)C2)c1ccno1`, the INHIBITION is 42.64%. For the compound `CC(C)(C)c1n[nH]cc1CNCC1CCN(C2CC2)C1` (centres undefined), the INHIBITION is given as 10.43%. For `O=C(c1ccc(-n2cccn2)nc1)N1CCCC(n2cccn2)C1` (centres undefined) the value was -9.61%; for `CC(C)N1CCO[C@H]2CN(C(=O)Cc3cccs3)C[C@H]21`, 9.87%; for `Cc1cc2ncc(C(C)NCc3cccnc3)c(C)n2n1` (centres undefined), 19.6%. For `O=C(CC1CCCC1)N1C[C@@H]2C[C@@H]1CN2` the value was 30.4%.

Values taken from ChEMBL document CHEMBL4513216, “Probing the Open Global Health Chemical Diversity Library for Multistage-Active Starting Points for Next-Generation Antimalarials” (ACS Infect Dis, 2020).
